# About 410 targets per protein were measured; listed, in parts, are those with the strongest signals and a random draw of the rest.
# B1: Surfactant Protein D (Human); Neck + Carbohydrate Recognition Domain (NCRD) (Homo sapiens) (protein)
# chain: MLLFLLSALVLLTQPLGYLEAEMKTYSHRTMPSACTLVMCSSVESGLPGRDRDGREGPRGEKGDPGLPGAAGQAGMPGQAGPVGPKGDNGSVGEPGPKGDTGPSGPPGPPGVPGPAGREGALGKQGNIGPQGKPGPKGEAGPKGEVGAPGMQGSAGARGLAGPKGERGVPGERGVPGNTGAAGSAGAMGPQGSPGARGPPGLKGDKGIPGDKGAKGESGLPDVASLRQQVEALQGQVQHLQAAFSQYKKVELFPNGQSVGEKIFKTAQFVKPFTEAQLLCTQAGGQLASPRSAAENAALQQLVVAKNEAAFLSMTDSKTEGKFTYPTGESLVYSNWAPGEPNDDGGSEDCVEIFTNGKWNDAACGEKRLVVCEF
# What was measured:
# Experiment in all cases: glycan array binding signal (z-score within array); higher = stronger binding
# Details in all cases: glycan notation: IUPAC condensed, linker removed; mutation: R343A
# [1] = target: Fuc(a1-2)Gal(b1-3)GalNAc(b1-3)Gal(a1-4)Gal(b1-4)Glc
# Outline: (§1)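 Glycan array data were curated from 3228 arrays in the Consortium for Functional Glycomics database and kept only where the protein sequence was available. Glycan names were converted to IUPAC-condensed notation, and columns mapping to the same glycan were averaged. The binding signal is a within-array Z-score, averaged across arrays of the same protein sequence at different concentrations or buffers and across linkers. Negative Z-scores can be read as non-binding.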
# [2] = target: Fuc(a1-2)Gal(b1-3)GlcNAc(b1-3)Gal(b1-4)Glc
# Outline: as §1
# Fuc(a1-2)Gal(b1-4)GlcNAc = target: Fuc(a1-2)Gal(b1-4)GlcNAc
# Outline: as §1
# Fuc(a1-4)GlcNAc = target: Fuc(a1-4)GlcNAc
# Outline: as §1
# Gal(a1-3)GalNAc = target: Gal(a1-3)GalNAc
# Outline: as §1
# Gal(b1-3)Gal = target: Gal(b1-3)Gal
# Outline: as §1
# [3] = target: Gal(b1-3)GlcNAc(b1-3)Gal(b1-4)Glc
# Outline: as §1
# [4] = target: Gal(b1-4)GalNAc(a1-3)[Fuc(a1-2)]Gal(b1-4)GlcNAc
# Outline: as §1
# Gal(b1-4)Glc = target: Gal(b1-4)Glc
# Outline: as §1
# [5] = target: Gal3S(b1-3)[Fuc(a1-4)]GlcNAc
# Outline: as §1
# [6] = target: GlcNAc(b1-3)Gal(b1-4)GlcNAc(b1-3)Gal(b1-4)GlcNAc
# Outline: as §1
# Kdn(a2-3)Gal(b1-4)GlcNAc = target: Kdn(a2-3)Gal(b1-4)GlcNAc
# Outline: as §1
# [7] = target: Man(a1-2)Man(a1-3)[Man(a1-2)Man(a1-6)]Man
# Outline: as §1
# [8] = target: Man(a1-2)Man(a1-3)[Man(a1-2)Man(a1-6)]Man(a1-6)[Man(a1-2)Man(a1-2)Man(a1-3)]Man
# Outline: as §1
# [9] = target: Man(a1-2)Man(a1-3)[Man(a1-2)Man(a1-6)]Man(a1-6)[Man(a1-2)Man(a1-2)Man(a1-3)]Man(b1-4)GlcNAc(b1-4)GlcNAc
# Outline: as §1
# [10] = target: Man(a1-2)Man(a1-3)[Man(a1-6)]Man(a1-6)[Man(a1-2)Man(a1-3)]Man(b1-4)GlcNAc(b1-4)GlcNAc
# Outline: as §1
# [11] = target: Man(a1-2)Man(a1-6)[Man(a1-3)]Man(a1-6)[Man(a1-2)Man(a1-2)Man(a1-3)]Man
# Outline: as §1
# [12] = target: Man(a1-3)[Man(a1-6)]Man(a1-6)[Man(a1-2)Man(a1-3)]Man(b1-4)GlcNAc(b1-4)GlcNAc
# Outline: as §1
# [13] = target: Neu5Ac(a2-3)Gal(b1-4)GlcNAc(b1-3)Gal(b1-4)[Fuc(a1-3)]GlcNAc
# Outline: as §1
# [14] = target: Neu5Gc(b2-6)Gal(b1-4)GlcNAc
# Outline: as §1
binder,measurement,setting,value
B1,glycan array binding signal (z-score),[1],-0.236
same,glycan array binding signal (z-score),[2],-0.397
same,glycan array binding signal (z-score),Fuc(a1-2)Gal(b1-4)GlcNAc,-0.207
same,glycan array binding signal (z-score),Fuc(a1-4)GlcNAc,-0.016
same,glycan array binding signal (z-score),Gal(a1-3)GalNAc,-0.163
same,glycan array binding signal (z-score),Gal(b1-3)Gal,-0.274
same,glycan array binding signal (z-score),[3],-0.279
same,glycan array binding signal (z-score),[4],-0.214
same,glycan array binding signal (z-score),Gal(b1-4)Glc,-0.341
same,glycan array binding signal (z-score),[5],0.046
same,glycan array binding signal (z-score),[6],-0.173
same,glycan array binding signal (z-score),Kdn(a2-3)Gal(b1-4)GlcNAc,-0.194
same,glycan array binding signal (z-score),[7],9.14
same,glycan array binding signal (z-score),[8],6.17
same,glycan array binding signal (z-score),[9],-0.269
same,glycan array binding signal (z-score),[10],9.15
same,glycan array binding signal (z-score),[11],2.79
same,glycan array binding signal (z-score),[12],6.5
same,glycan array binding signal (z-score),[13],-0.226
same,glycan array binding signal (z-score),[14],-0.326
